Inhibition data for 40 molecules are collected here from PubChem BioAssay.

The structures appear in SMILES notation. Activity calls are given as the source filed them. No stated cut-off is given here; in the data, active means inhibition above about 33%; inactive means the rest.

The nature of this assay: compounds suppressing VP16-driven luciferase signal – cell-based, luminescence, high throughput, counter-screen for LRH-1 inverse agonist project (AID 651615). The note with it: Gal4-VP16 luciferase reporter cells, at 3.6 µM, hits give high values. For orientation: The purpose of a counterscreen is to sort out artefacts and off-target activity.
Consider `CC(=O)Nc1cc(-c2cccnc2)cn2c(-c3ccc(F)cc3)cnc12`, for which the inhibition is 0.11% (inactive).
With `CCOc1ccc2c(c1)sc(N)[n+]2Cc1cc(C)cc2cccnc12`, the inhibition is 39.5% (active).
The result for `Nc1cccc(OCCCCCOc2cccc(N)c2)c1` reads -5% (inactive); that for `COc1ccc(C2=Nn3c(nnc3-c3ccccc3OC)SC2)cc1OC1CCOC1` (stereo not given), 19.3% (inactive).
The result for `N#Cc1ccc(NC(=O)COc2ccc(-n3cnnn3)cc2)cc1` reads -2.83% (inactive); that for `O=C(NCc1ccc2c(c1)OCO2)c1nn(-c2ccccc2)c(=O)c2ccccc12`, -2.13% (inactive).
The result for `O=C(Nc1ccccc1C(=O)NCCCn1ccnc1)c1ccccc1` reads -3.84% (inactive); that for `O=C(NCc1ccco1)c1nn(-c2ccccc2)c(=O)c2ccccc12`, -14.1% (inactive); that for `Cc1onc(-c2ccccc2Cl)c1-c1nc(-c2ccncc2)no1`, 18.2% (inactive).
With `O=C(Nc1c(Cl)ccc2nsnc12)c1ccc([N+](=O)[O-])o1`, the inhibition is -11.9% (inactive).
With `CC1Cc2ccccc2N1C1=CC(=O)CC(C)(C)C1` (stereo not given) the figure was -3.44% (inactive).
With `CC(C)c1ccc(NC(=O)CSc2nc(=O)[nH]c3c2CCCC3)cc1` the figure was -10.5% (inactive).
Consider `O=C(CSc1n[nH]c(-c2ccccn2)n1)Nc1ccc(Cl)cc1`, for which the inhibition was 41.4% (active).
On to `O=C(Nc1ccc(F)cc1)c1oc2ccccc2c1NC(=O)C1CC1`, for which the inhibition is 3.97% (inactive).
The result for `Cc1cc(-n2c(C)cc(C(=O)CSc3ncnc4ccccc34)c2C)no1` reads 36.9% (active); that for `O=C(c1ccc(Oc2ccc(Cl)cc2)c([N+](=O)[O-])c1)N1CCCC1`, -0.01% (inactive); that for `COC(=O)c1c(NC(=O)c2cccc(N3C(=O)CCC3=O)c2)sc2c1CCN(C(C)=O)C2`, -30.4% (inactive).
On to `CCOc1ccc(NC(=O)CSc2nc3cccnc3n2CCOC)cc1`, for which the inhibition is -10.9% (inactive).
For the molecule `Cc1no[n+]([O-])c1COc1ccccc1/C=N/n1nnnc1N`, the inhibition is -13.9% (inactive).
With `COc1ccc(N2CCN(C(=O)CSc3nc4ccccc4c(=O)[nH]3)CC2)cc1` the figure was -12.9% (inactive); with `COc1ccccc1NC(=O)CN1CCN(CC(=O)Nc2ccc3c(c2)OCCO3)CC1`, -7.19% (inactive); with `CCOCc1c(C(=O)Nc2ccccc2N2CCN(C)CC2)oc2ccccc12`, 8.89% (inactive).
With `Clc1ccc2c(c1)-c1ccccc1C1=NCCN12` the figure was 64.1% (active).
With `Cc1ccc(CC(=O)Nc2ccncc2)cc1` the figure was 40.5% (active); with `O=C(N/N=C/c1ccc([N+](=O)[O-])s1)C(O)c1ccccc1` (stereo not given), -11.9% (inactive).
As to `O=C(O)/C=C/C(=O)Nc1ccccc1SC(F)(F)C(F)(F)C(F)(F)F`, the inhibition was 6.88% (inactive).
The result for `O=C(NCc1cccnc1)c1ccc(NC(=O)c2ccc(Br)cc2)cc1` reads 18.5% (inactive); that for `CC(=O)Nc1ccc(N=c2cc([N+](=O)[O-])cc(Cl)n2O)cc1`, -3.98% (inactive); that for `CCn1nnc(NC(=O)c2ccc([N+](=O)[O-])o2)n1`, -13.8% (inactive).
The result for `CCc1c(O)nc(SCC(=O)Nc2ccccc2C)n(-c2ccc(C)cc2)c1=O` reads -1.84% (inactive); that for `C[C@H](CO)N1C[C@H](C)[C@H](CN(C)Cc2ccncc2)Oc2cc(-c3ccccc3F)ccc2S1(=O)=O`, 11.1% (inactive).
In the case of `CCOc1cc(/C=N/n2nnnc2N)ccc1OCc1c(C)no[n+]1[O-]`, the inhibition was -7.92% (inactive).
For `Cc1ccc(NC(=O)CNNC(=O)c2cccc([N+](=O)[O-])c2)cc1[N+](=O)[O-]`, the inhibition was -5.02% (inactive).
For `CS(=O)(=O)N1CCN(c2ccccc2NC(=O)c2cc3ccccc3o2)CC1`, the inhibition is -6.66% (inactive).
The result for `O=C(Nc1ccccc1)c1oc2ccccc2c1NC(=O)C1CC1` reads 1.67% (inactive); that for `CCOc1ccc(CCNC(=O)COC(=O)c2ccc(F)c(S(=O)(=O)N3CCOCC3)c2)cc1OCC`, -3.82% (inactive).
Take `COc1cccc(C=Nc2ccc3c(c2)OCCO3)c1O`: the inhibition is -25.9% (inactive).
With `NC(=S)N/N=C/c1ccc(C(F)(F)F)cc1` the figure was 9.68% (inactive); with `Cc1ccc2cccc(OCC(=O)NCCC3=CCCCC3)c2n1`, -3.55% (inactive).
With `CCOc1ccc(NC(=O)CSc2nccn(-c3ccc4c(c3)OCCO4)c2=O)cc1` the figure was -10.1% (inactive).

By inhibition is commonly meant the change of the read-out against control, counted positive when it falls.
